Assay results as given in the supplement of paper PMC9694430.

What was measured:
Assay in all cases: thermal shift delta Tm vs DMSO control; higher = stronger stabilization (binding)
Settings in all cases: 12.5 µM; protein concentration 2 µM
LOC_OS02G45750-cb003 = system: LOC_OS02G45750-cb003
Outline: (§1)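 Rice kinase domain constructs were expressed in E. coli, purified, and tested by differential scanning fluorimetry with compound added in DMSO. Each well of a 96-well plate held 19.5 μl of 2 μM kinase in 100 mM potassium phosphate pH 7.5, 150 mM NaCl, 10% glycerol and 5 × SYPRO Orange, and fluorescence was read from 25°C to 95°C at 0.05°C/s. The melting temperature shift is the mean of triplicates, taken against protein with DMSO alone after Boltzmann fitting.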

LOC_OS02G54510-cb004 = system: LOC_OS02G54510-cb004
Outline: as §1

LOC_OS03G04050-cb001 = system: LOC_OS03G04050-cb001
Outline: as §1

LOC_OS03G12390-cb001 = system: LOC_OS03G12390-cb001
Outline: as §1

LOC_OS03G27990-cb004 = system: LOC_OS03G27990-cb004
Outline: as §1

LOC_OS03G50450-cb001 = system: LOC_OS03G50450-cb001
Outline: as §1

LOC_OS03G50810-cb003 = system: LOC_OS03G50810-cb003
Outline: as §1

LOC_OS04G35114-cb001 = system: LOC_OS04G35114-cb001
Outline: as §1

LOC_OS04G38480-cb003 = system: T1, LOC_OS04G38480-cb003
T1 sequence (whole entry): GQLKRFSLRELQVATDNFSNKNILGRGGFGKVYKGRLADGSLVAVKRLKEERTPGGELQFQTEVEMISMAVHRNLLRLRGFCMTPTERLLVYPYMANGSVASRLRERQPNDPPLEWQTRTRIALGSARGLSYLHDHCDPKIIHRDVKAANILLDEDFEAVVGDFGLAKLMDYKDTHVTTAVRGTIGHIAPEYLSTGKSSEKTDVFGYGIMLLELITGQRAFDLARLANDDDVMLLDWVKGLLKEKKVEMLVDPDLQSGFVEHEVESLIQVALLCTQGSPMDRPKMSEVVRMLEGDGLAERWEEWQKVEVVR
Outline: as §1

LOC_OS04G41100-cb001 = system: T2, LOC_OS04G41100-cb001
T2 sequence (whole entry): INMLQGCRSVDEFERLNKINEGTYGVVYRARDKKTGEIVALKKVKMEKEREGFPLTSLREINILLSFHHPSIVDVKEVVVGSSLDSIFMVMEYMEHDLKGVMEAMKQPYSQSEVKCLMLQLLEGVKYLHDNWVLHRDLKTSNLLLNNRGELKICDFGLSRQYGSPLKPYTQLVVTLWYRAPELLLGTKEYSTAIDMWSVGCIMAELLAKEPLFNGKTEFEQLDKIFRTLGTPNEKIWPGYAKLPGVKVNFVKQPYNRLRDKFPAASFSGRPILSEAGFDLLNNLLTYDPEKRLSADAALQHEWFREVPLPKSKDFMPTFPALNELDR
Outline: as §1

LOC_OS04G57630-cb004 = system: LOC_OS04G57630-cb004
Outline: as §1

LOC_OS05G07850-cb002 = system: LOC_OS05G07850-cb002
Outline: as §1

LOC_OS05G16824-cb004 = system: LOC_OS05G16824-cb004
Outline: as §1

LOC_OS05G28520-cb001 = system: LOC_OS05G28520-cb001
Outline: as §1

LOC_OS05G30820-cb001 = system: LOC_OS05G30820-cb001
Outline: as §1

LOC_OS05G43570-cb004 = system: LOC_OS05G43570-cb004
Outline: as §1

LOC_OS06G16330-cb003 = system: LOC_OS06G16330-cb003
Chain of LOC_OS06G16330-cb003 (as listed by the source): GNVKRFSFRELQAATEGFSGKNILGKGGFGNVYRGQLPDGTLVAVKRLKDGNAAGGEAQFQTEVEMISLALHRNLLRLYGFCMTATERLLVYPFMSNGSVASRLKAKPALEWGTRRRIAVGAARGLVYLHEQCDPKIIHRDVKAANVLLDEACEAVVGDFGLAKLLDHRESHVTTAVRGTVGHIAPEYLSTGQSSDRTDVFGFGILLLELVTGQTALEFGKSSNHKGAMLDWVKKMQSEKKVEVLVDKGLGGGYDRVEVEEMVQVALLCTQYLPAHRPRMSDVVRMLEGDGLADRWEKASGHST
Outline: as §1

LOC_OS06G22820-cb001 = system: T3, LOC_OS06G22820-cb001
T3 sequence (whole entry): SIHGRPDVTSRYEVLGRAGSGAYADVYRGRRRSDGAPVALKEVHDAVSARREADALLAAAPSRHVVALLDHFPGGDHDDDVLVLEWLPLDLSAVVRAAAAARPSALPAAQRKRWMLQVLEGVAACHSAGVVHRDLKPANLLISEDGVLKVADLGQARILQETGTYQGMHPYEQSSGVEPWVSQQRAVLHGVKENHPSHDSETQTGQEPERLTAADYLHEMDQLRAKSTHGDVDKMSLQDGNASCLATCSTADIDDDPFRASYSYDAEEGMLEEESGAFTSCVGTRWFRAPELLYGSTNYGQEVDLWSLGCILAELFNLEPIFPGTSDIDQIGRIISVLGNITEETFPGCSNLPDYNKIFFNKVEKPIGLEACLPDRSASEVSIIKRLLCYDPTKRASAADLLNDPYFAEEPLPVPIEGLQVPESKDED
Outline: as §1

LOC_OS07G06570-cb004 = system: LOC_OS07G06570-cb004
Outline: as §1

LOC_OS07G07230-cb001 = system: LOC_OS07G07230-cb001
Outline: as §1

Row | Compound | thermal shift delta Tm (LOC_OS02G45750-cb003) [°C] | thermal shift delta Tm (LOC_OS02G54510-cb004) [°C] | thermal shift delta Tm (LOC_OS03G04050-cb001) [°C] | thermal shift delta Tm (LOC_OS03G12390-cb001) [°C] | thermal shift delta Tm (LOC_OS03G27990-cb004) [°C] | thermal shift delta Tm (LOC_OS03G50450-cb001) [°C] | thermal shift delta Tm (LOC_OS03G50810-cb003) [°C] | thermal shift delta Tm (LOC_OS04G35114-cb001) [°C] | thermal shift delta Tm (LOC_OS04G38480-cb003) [°C] | thermal shift delta Tm (LOC_OS04G41100-cb001) [°C] | thermal shift delta Tm (LOC_OS04G57630-cb004) [°C] | thermal shift delta Tm (LOC_OS05G07850-cb002) [°C] | thermal shift delta Tm (LOC_OS05G16824-cb004) [°C] | thermal shift delta Tm (LOC_OS05G28520-cb001) [°C] | thermal shift delta Tm (LOC_OS05G30820-cb001) [°C] | thermal shift delta Tm (LOC_OS05G43570-cb004) [°C] | thermal shift delta Tm (LOC_OS06G16330-cb003) [°C] | thermal shift delta Tm (LOC_OS06G22820-cb001) [°C] | thermal shift delta Tm (LOC_OS07G06570-cb004) [°C] | thermal shift delta Tm (LOC_OS07G07230-cb001) [°C]
1 | CC1(C)OC(=O)C=C[C@]2(C)[C@H]3CC[C@@]4(C)[C@H](c5ccoc5)OC(=O)[C@H]5O[C@]54[C@]3(C)C(=O)C[C@@H]12 [Obacunone] | 0.46 | -0.19 | 0.48 | 0.2 | 0.14 | 0.72 | 0.54 | -0.27 | 1.66 | 0.27 | -0.08 | -0.17 | 0.73 | 0.17 | 0.18 | 0.33 | -0.35 | 0.3 | 1.76 | 0.44
2 | CCn1c2ccccc2c2cc(Nc3ccnc(NCCCN4CCOCC4)n3)ccc21 | 0.77 | 0.13 | 0.05 | -0.48 | 0.11 | 0.22 | 0.04 | 1.09 | 1.71 | 0.46 | 0.23 | 3.68 | -1.41 | 0.55 | 0.41 | 0.2 | 0.02 | 0.32 | 1.17 | 0.72
3 | O=C(Nc1cccc(Nc2ncc(Br)c(NCCc3cnc[nH]3)n2)c1)N1CCCC1 | 9.57 | 1.18 | 0.77 | 2.81 | 1.73 | 6.39 | 5.57 | 5.16 | 2.86 | 2.52 | 7.51 | 10.4 | 13.2 | -0.09 | 6.02 | 0.65 | 8.57 | 0.67 | 0.48 | 1.02
4 | Cn1cnc2c(F)c(Nc3ccc(Br)cc3F)c(C(=O)NOCCO)cc21 | 0.6 | 0.05 | 0.71 | 0.19 | 0.4 | 0.43 | 0.44 | 0 | 1.48 | 0.46 | 0.45 | 1.86 | -1.71 | 0.55 | 0.44 | 0.51 | -0.03 | 0.61 | 1.32 | -0.18
5 | N#Cc1cccc(-c2c[nH]c3ncnc(N4CCOCC4)c23)c1 | 3.36 | 0.44 | 0.26 | 3.14 | 0.37 | -0.1 | 2.96 | 5.02 | 1.08 | 0.06 | 0.05 | 12.3 | 1 | 0.3 | 0.46 | 0.26 | 3.82 | 0.53 | 0.63 | 0.58
6 | COc1cc(Nc2ncc(F)c(Nc3ccc4c(n3)N(COP(=O)(O)O)C(=O)C(C)(C)O4)n2)cc(OC)c1OC [Fostamatinib (R788)] | 4.51 | 2.89 | 0.44 | 7.17 | 2.16 | 10.5 | 3.97 | 3.46 | 4.1 | 0.47 | 1.74 | 12 | 12 | 0.41 | 2.2 | 0.38 | 12.2 | 0.25 | 0.55 | 0.44
7 | COc1cc2ncnc(Nc3cccc(Cl)c3)c2cc1OC [AG-1478 (Tyrphostin AG-1478)] | 4.64 | 0.2 | 0.25 | 2.86 | 0.56 | 0.38 | 2.25 | 6.57 | 2.27 | 0.04 | 0.54 | 10.9 | 0.02 | 0.3 | 0.62 | 0.52 | 5.45 | 0.8 | 0.35 | 0.01
8 | CC(C)(C)c1cc(NC(=O)Nc2ccc(Oc3ccnc4[nH]c(=O)cnc34)cc2F)n(-c2ccccc2)n1 | 8.1 | 3.28 | 0.21 | 4.04 | 0.22 | 0.17 | 2.66 | 0.44 | 2.2 | 7.51 | 10.3 | 12.5 | 0.62 | 0.57 | 0.39 | 0.48 | 5.36 | 0.49 | 1.22 | -0.1
9 | CC(C)(C)c1nc(-c2cccc(NS(=O)(=O)c3c(F)cccc3F)c2F)c(-c2ccnc(N)n2)s1 | 2.7 | 2.41 | 0.43 | 0.52 | 0.49 | 1.42 | 1.63 | 2.09 | 2.46 | 2.47 | 1.63 | 9.38 | 8.29 | 0.83 | 3.66 | 0.62 | 3.39 | 0.62 | 0.8 | 0.6
10 | CC(C)S(=O)(=O)c1ccc2nccc(Nc3ccc4scnc4c3)c2c1 | 1.88 | 0.89 | 0.51 | 0.9 | 0.22 | 0.37 | 0.61 | 2.38 | 2.44 | 0.32 | 2.51 | 3.36 | 4.91 | 0.25 | -0.04 | 0.38 | 2.09 | 0.32 | 1.62 | 0.17
11 | O=C1NC(=O)C(c2cnc3ccccn23)=C1c1cn2c3c(cc(F)cc13)CN(C(=O)N1CCCCC1)CC2 | 0.77 | 0 | 0.57 | 4.58 | 0.13 | 0.64 | 0.95 | 1.35 | 1.47 | 1.44 | 0.36 | 5.85 | 3.38 | 1.1 | 0.39 | 0.48 | -0.6 | 1.42 | 2.11 | 0.29
12 | CCN1CCN(Cc2ccc(C(=O)Nc3ccc(C)c(Oc4ccc5c(c4)CC(=O)N5)c3)cc2C(F)(F)F)CC1 | 1.5 | 0.41 | 0.79 | 0.12 | 0.67 | 1.13 | 0.7 | 1.2 | 1.7 | 0.5 | 0.33 | -0.13 | 2.03 | 0.4 | 0.41 | 0.42 | 0.43 | 0.56 | 0.16 | 0.28
